The structures appear in SMILES notation. The whole screen tested about 360,000 compounds, of which about 1,800 (0.5%) were called active. Shown is part of a subset that was picked to be rich in actives. Unmarked numbers belong to inactive results.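 How the source made its calls: active means interference check ratio from 0.5 to 1.5 plus GFP to RFP signal ratio inhibition reaching or exceeding a fixed threshold (cut at about 30% in these data, passing the limit was not always enough); inactive means the rest.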

The values below come from PubChem BioAssay AID624304 (Sanford-Burnham Center for Chemical Genomics, 2012).

The experiment in a line: suppressors of acrylamide-induced Pgst-4::GFP reporter in worms, primary screen, SKN-1 inhibitor project, whole organism, uHTS, GFP/RFP fluorescence ratio, strain VP596 (AID 624304). To be noted: C. elegans VP596 Pgst-4::GFP/RFP ratio, 24 h, at 21.8 µM, stronger effect = higher value.
The inhibition is the drop in the measured response relative to a control, in per cent. As to `CC(=O)c1cccc(NC(=O)N2CCCC2C(=O)NCCc2ccccc2)c1` (stereo unspecified), the inhibition was 23.5%.

On to `Cn1c(SCC(=O)N2CCOCC2)nnc1-c1ccc2ncccc2c1`, for which the inhibition was 3.82%.

Take `CC(=O)c1c(C)n([O-])c2ccccc2[n+]1=O`: the inhibition was 36.9% (active).

On to `CCOC(=O)N1CCN(C(=O)c2ccc(CN(c3ccc(C)c(C)c3)S(C)(=O)=O)cc2)CC1`, for which the inhibition is 6.59%.

As to `CCCNC(=O)C1CC(=O)N(c2ccc(OCc3ccccc3)cc2)C1` (stereo unspecified), the inhibition was 5.65%.

Turning to `O=[N+]([O-])c1ccc2oc(-c3cccc(O)c3)nc2c1`, the inhibition was 17%.

Turning to `O=C1CC2(CCN(C(=O)COc3ccc(F)cc3)CC2)Oc2ccccc21`, the inhibition was -3.05%.

In the case of `CCCC(NCC(=O)Nc1ccccc1C(=O)NC1CC1)c1ccccc1` (stereo unspecified), the inhibition is 11.1%.

As for `O=C(O)c1cccc2c1C(=O)N(C1CCCC1)C2`, the inhibition is -4.43%.

As for `N#Cc1nc(-c2cccc3ccccc23)oc1N`, the inhibition is 16.8%.

On to `Brc1ccc(-c2nnc(-c3ccccc3)o2)o1`, for which the inhibition was 47.1% (active).

In the case of `Clc1ccc(-c2csc(-c3ccncc3)n2)cc1`, the inhibition was 73.1% (active).

As to `COc1ccc(CCc2nc(-c3cccs3)no2)cc1`, the inhibition was -7.8%.

Turning to `CC(=O)N1CCN(c2ccc(NCc3ccc(C(C)C)cc3)cc2)CC1`, the inhibition was 36.1% (active).

Regarding `C[C@H]1NS(=O)(=O)c2cc(Cl)ccc2O[C@@H]1c1ccccc1`, the inhibition is 12.8%.

On to `CCC(Cc1ccccc1)NS(=O)(=O)c1ccc2c(c1)NC(=O)CS2` (stereo unspecified), for which the inhibition was -5.64%.

As for `CC1(C)NC(=O)N(CCCCSc2ccc(Cl)cc2)C1=O`, the inhibition is 4.13%.

In the case of `CCOC(=O)/C=C/CN(C(=O)OC(C)(C)C)S(=O)(=O)N1CC=CC1`, the inhibition is 35.2% (active).

Turning to `COc1ccccc1C(=O)N(C1=NC(C)CS1)c1ccc(Cl)cc1` (stereo unspecified), the inhibition is -17.9%.

Consider `CCCCSc1nnc(-c2ccc(C)cc2)o1`, for which the inhibition is 1.11%.

For `COc1ccc(C)cc1NC(=O)c1[nH]c(C)c(C(C)=O)c1C`, the inhibition was -2.27%.

`COc1cccc(NC(=O)CSc2nnc(C3CCCCC3)n2N)c1`: the inhibition is -8.2%.

On to `Brc1ccc2nc(N3CCCC3)sc2c1`, for which the inhibition was 52% (active).

In the case of `CCCNC(=O)C1(C)CCN(C(=O)c2ccccc2OC(F)(F)F)C1` (stereo unspecified), the inhibition was -0.325%.

`N=c1c2c(-c3ccccc3)c(-c3ccccc3)n(Cc3ccccc3)c2ncn1CCCO`: the inhibition was 36.6% (active).

As for `O=S(=O)(c1ccc(F)cc1)N1CC=C(c2ccccc2)CC1`, the inhibition was 0.877%.

Consider `CCOC(=O)C1=C(CNC2CCCCC2)NC(=O)NC1c1cc(C)ccc1C` (stereo unspecified), for which the inhibition was -5.96%.

As to `CC1Cc2ccccc2N1C(=O)CSc1nc2ccccc2o1` (stereo unspecified), the inhibition was 30.1% (active).

As to `Cc1ccc(C)c(S(=O)(=O)N2CC(=O)Nc3ccccc32)c1`, the inhibition is -15.3%.

Regarding `CC1=NN(C(=O)CCc2ccccc2O)C(O)(C(F)(F)F)C1` (stereo unspecified), the inhibition is 0.219%.

Consider `O=C(NCc1ccccc1)C1CCN(C(=O)Cc2ccccc2)CC1`, for which the inhibition is 9.03%.

With `CN=C1C=C/C(=N/N=c2\ccn(O)cc2C)C=C1C`, the inhibition was 41.1% (active).

As for `COc1ccc(Cc2nnc(NC(=O)c3cc(OC)c(OC)c(OC)c3)s2)cc1OC`, the inhibition is -13.7%.

In the case of `COCCn1cnc2c1c(=O)n(Cc1ccc(Br)cc1)c(=O)n2Cc1ccccc1`, the inhibition is 21.1%.

For the molecule `CC(=O)N(CN1C(=O)C2C3C=CC(C3)C2C1=O)c1cccc(Cl)c1` (stereo unspecified), the inhibition was 16.7%.

On to `COCCn1c(SCc2nc3cc(OC)c(OC)cc3c(=O)[nH]2)nnc1-c1ccncc1`, for which the inhibition is 13.8%.

With `CCOC(=O)C1CCCN(C(=O)COc2ccc(N(C)S(=O)(=O)c3ccc(C)cc3)cc2)C1` (stereo unspecified), the inhibition is -2.11%.

In the case of `CN1CN(C)c2ccc([N+](=O)[O-])c3cccc1c23`, the inhibition was 38.8% (active).

Regarding `O=C(NCCc1ccccc1)C1CCC(Cn2c(=O)c3ccccc3n(Cc3cccnc3)c2=O)CC1` (stereo unspecified), the inhibition is 2.01%.

In the case of `CCCCOC(=O)Nc1sc2nc(C)cc(C)c2c1-n1cccc1`, the inhibition is -12.8%.

On to `O=[N+]([O-])c1ccc(N/N=C/c2ccccc2)cc1`, for which the inhibition was 41.2% (active).

As to `COc1ccc(C(=O)N(C)CC(O)c2ccccc2)cc1OC1CCN(C(C)=O)CC1` (stereo unspecified), the inhibition is -1.73%.

With `O=C(NCCCn1ccnc1)c1cc(-c2ccccc2)on1`, the inhibition was 8.95%.

Regarding `CCn1c(=O)n(CC)c2cc(N3CCCC3)c(NC(=O)c3ccccc3Br)cc21`, the inhibition is -26.6%.

Consider `O=C(Nc1ccc(Cl)cn1)c1ccccc1-c1ccccc1`, for which the inhibition was 19.1%.

For `CCC(C)(C)c1ccc(OCC(=O)N(C)C)c(C(C)(C)CC)c1`, the inhibition was 2.98%.

Turning to `Cc1oc(-c2ccccc2F)nc1CS(=O)CC(=O)NCCN1CCCCC1C` (stereo unspecified), the inhibition is 5.11%.

As to `COC(=O)c1ccc(C2NC(=O)NC(C)=C2C(=O)N(C)C)cc1` (stereo unspecified), the inhibition was 0.51%.

As for `CCc1ccc(OCC(=O)OCC(=O)c2c(N)n(C)c(=O)n(C)c2=O)cc1`, the inhibition was -10%.

As for `CCOC(=O)c1ccc(NC(=O)c2nc[nH]c2C(=O)N[C@@H](CCCCNC(=O)OC(C)(C)C)C(=O)OC(C)(C)C)cc1`, the inhibition is -1.6%.

With `COc1ccc(CC(NC(C)=O)C(=O)N2CCN(C(=O)Nc3cccc(Cl)c3)CC2)cc1OC` (stereo unspecified), the inhibition is 40.7% (active).

For the molecule `COc1ccc(-c2nc(CS(=O)CC(=O)NCc3ccccn3)c(C)o2)cc1` (stereo unspecified), the inhibition was 37.6% (active).

As for `CC(C)Nc1ccc(-n2nc3ccccc3[n+]2[O-])cc1`, the inhibition is 8.98%.

`O=C(CCCC(=O)N(CC(=O)NC1CCCC1)Cc1ccccc1Cl)Nc1ccccn1`: the inhibition is 12%.

Turning to `O=C(CCCNS(=O)(=O)c1cccc2nsnc12)NCCN1CCN(c2ccccc2F)CC1`, the inhibition was -3.19%.

Consider `COc1ccc(CC(NC(C)=O)C(=O)NC2CCN(C(=O)C3CC3)CC2)cc1OC` (stereo unspecified), for which the inhibition was 7.48%.

Regarding `CC1CCN(c2oc(-c3ccccc3F)nc2C#N)CC1`, the inhibition is 35.4% (active).

As for `CS(=O)(=O)N(CC(O)Cn1c2ccccc2c2ccccc21)c1cccc2ccccc12` (stereo unspecified), the inhibition is 5.96%.

Consider `C=CCSc1nnc2c(n1)-c1cccc3cccc-2c13`, for which the inhibition was 53.1% (active).

On to `Cc1ccc(F)cc1NC(=O)CSCc1c(C)noc1C`, for which the inhibition is -5.42%.

On to `O=C(NC1CCCC1)C1CC(=O)N(c2ccc(F)cc2)C1` (stereo unspecified), for which the inhibition is 0.701%.

On to `COCCNC(=O)c1ccc(N2CCC3(CC2)OCCO3)c([N+](=O)[O-])c1`, for which the inhibition was -6.38%.

Take `Cc1nc2ccccc2cc1OCc1ccc(F)cc1`: the inhibition was 90.3% (active).

On to `CCn1c(=S)[nH]c2cc(S(=O)(=O)N3CCOCC3)ccc21`, for which the inhibition was -5.66%.

Consider `COC(=O)Nc1sc2nc(C)cc(C)c2c1-n1cccc1`, for which the inhibition was 6.78%.

With `O=C(NCCCn1ccnc1)C(=O)NCC1OCCN1S(=O)(=O)c1cc(F)ccc1F` (stereo unspecified), the inhibition was -7.89%.

Turning to `NC(=O)C1CCN(C(=O)c2ccc(C(F)(F)F)cc2)CC1`, the inhibition was 1.88%.

As for `COc1ccc(C(C#N)(CC(=O)O)c2cnccn2)cc1OC` (stereo unspecified), the inhibition was 7.82%.

Regarding `COc1ccc(-c2nc(CS(=O)CC(=O)NCc3cccnc3)c(C)o2)cc1OC` (stereo unspecified), the inhibition was 0.495%.

For the molecule `O=C(NCCc1cccc(F)c1)C1CCCN(c2nc3ccccc3s2)C1` (stereo unspecified), the inhibition was 10.3%.

`CC(C=Cc1ccccc1)=NNS(=O)(=O)c1ccc([N+](=O)[O-])cc1`: the inhibition is 21.6%.

In the case of `COc1ccc2nc(-c3ccccn3)ccc2c1`, the inhibition is 18.4%.

Take `CCOc1cc(CO)ccc1OCC(=O)N1CCCCC1`: the inhibition was 7.04%.

On to `c1ccc2c(c1)OCCOCCOCCO2`, for which the inhibition is 2.75%.

As to `CC(Oc1ccc(Cl)cc1Cl)C(=O)/C=C/N(C)C` (stereo unspecified), the inhibition was -7.74%.

As to `COc1cccc(NC(=O)C2CCCN(c3ncnc4c3nc3n4CCCCC3)C2)c1` (stereo unspecified), the inhibition is 35.4% (active).

`CC(=O)c1ccc(N2CCN(C(=O)c3ccc(Cl)c(S(=O)(=O)NC4CC4)c3)CC2)c(F)c1`: the inhibition was 14.2%.

With `CCCCN1CC(C)(C)[C@H](CC(=O)Nc2ccc(Br)cc2)C1=O`, the inhibition is 13%.

In the case of `CCN1C(=O)[C@@H]2[C@@H]3CN(S(=O)(=O)c4ccccc4C)[C@@H](c4ccc(Cl)cc4)[C@@H]3C(=O)C[C@@H]2C1=O`, the inhibition is 2.39%.

Regarding `N#CC1(Nc2ccc3c4c(cccc24)CC3)CCCCC1`, the inhibition is 8.67%.

As for `CCCCNC(=O)C1(O)c2ccccc2NC(=O)N1c1ccc(Cl)cc1` (stereo unspecified), the inhibition is 19.1%.

As to `CC(=O)c1ccccc1OCc1ccc(C(=O)c2ccccc2)cc1`, the inhibition is 12.8%.

Take `COc1ccc(N2CCN(C(=O)CCNC(=O)c3ccc(Br)cc3)CC2)cc1`: the inhibition is 4.57%.

`O=C1/C(=C/c2cccs2)CCc2ccccc21`: the inhibition is 41.9% (active).

As to `CCC(C)NC(=O)c1ccccc1NC(=O)c1ccccc1N(C)S(C)(=O)=O` (stereo unspecified), the inhibition was -2.01%.

Consider `O=C(CCc1ccc(S(=O)(=O)NC2CCCCC2)cc1)NCc1ccccc1`, for which the inhibition is 3.92%.

Regarding `CCOc1ccc(NC(=O)N(CCC(C)C)C(C)c2ccco2)cc1` (stereo unspecified), the inhibition is -11.7%.

Take `COc1ccc(-c2csc(Nc3ccccn3)n2)cc1`: the inhibition is 40% (active).

On to `Cc1cc(C)c2nc(-c3cccnc3)cc(C(=O)Nc3ccc(S(=O)(=O)Nc4onc(C)c4C)cc3)c2c1`, for which the inhibition is 0.27%.

Take `Cc1c(C2=CCN(S(=O)(=O)c3ccc(Cl)cc3)CC2)c2ccccc2n1C`: the inhibition was 40.5% (active).

Take `O=S(=O)(c1cccs1)N1CCc2ccccc2C1`: the inhibition was -31.6%.

As to `COc1cccc(NC(=O)CC(c2ccc(OC(C)C)cc2)c2ccccc2OC)c1` (stereo unspecified), the inhibition is -0.0853%.

As for `N#C/C(=C/c1ccc(Cl)cc1)NC(=O)c1ccccc1`, the inhibition is -13.8%.

Turning to `COc1ccc(C2C3=C(OC(C)=O)c4ccccc4C3=Nc3c2c(=O)n(C)c(=O)n3C)cc1` (stereo unspecified), the inhibition was 2.4%.

Regarding `CCOc1cc2[nH]c(=S)n(CCCN3CCCC3=O)c(=O)c2cc1OCC`, the inhibition is -28.4%.

In the case of `NS(=O)(=O)c1ccccc1NC(=O)c1c(O)c2ccccc2[nH]c1=O`, the inhibition is 5.41%.
